# Pf growth 48h: P. falciparum growth inhibition at 48 hours (one generation) | Potency, µM (top dose mostly 28.7 µM), inactives show top-dose activity change, negative = inhibition, most hits filed as inhibitors | AID 504832 | 5.9% of 310,000 active | P. falciparum luciferase growth in erythrocytes, 48 h
#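 Luminescence readout; reporter = integrated firefly luciferase in P. falciparum. RBC culture at 2% hematocrit, 0.1% parasitemia final, 37 C/5% CO2; decreased signal taken as growth inhibition.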
# AMA1 RON2 block: disrupts binding of P. falciparum AMA1 to RON2; AlphaScreen AMA1-biotinylated RON2 peptide binding; Potency, µM (top dose mostly 58.2 µM), for the others: top-dose activity change, negative = inhibition, actives largely listed as inhibitors; 0.2% of 360,000 active; AID 720542;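 note: 0% = vehicle wells and -100% = peptide control; nearly all actives have a fitted effect of over 45% in size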
#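 AMA1 (3D7) with his tag at 25 nM final met compounds first, then biotinylated RON2 peptide at 25 nM; detection used donor plus acceptor beads, 10 µg/mL apiece, read by AlphaScreen after 30 min at room temperature.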
# HCV inh: inhibitors of hepatitis C virus infection. Huh7.5.1 HCVcc-Cre infection, luciferase reporter, 44 h. Potency, µM (top dose mostly 41.8 µM), inactives show at the top dose activity change, negative = inhibition, usual class: inhibitors. 3.4% of 340,000 active. AID 651820
#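 Compounds are dispensed onto cells plated 4 h earlier at 1,000 per well, with HCVcc-Cre virus (about 0.5 moi) added next. Following 44 h of culture, luminescent signal is measured for 15 sec after 15 min with substrate at room temperature.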
# Pf growth 96h: inhibits malaria parasite growth, 96 h | P. falciparum luciferase reporter growth, 96 h | Potency, µM (series often up to 28.7 µM), for inactives: at the top dose activity change, negative = inhibition, usual class: inhibitors | 6.9% of 320,000 active | AID 504834
#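 Two-generation exposure (96 h) targets delayed-death phenotype. Reporter parasites carrying integrated firefly luciferase, in red cells at 2% hematocrit and 0.05% parasitemia final, kept at 37 C, 5% CO2; luminescence loss indicates inhibition.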
# The depositor's hits bear a star; u = inconclusive; x = no result shown; [ ] = dose if it differs, or a comment. Sampled rows, rich in hits. Any-hit rate of the full collection: about 11%. Calls come from the whole dose curve; as a rule, active = well fitted curve in the direction sought with a large enough effect; inconclusive = small, poorly fitted or top-dose-only effect, or another doubt; inactive = no such curve, though single readings can be large; an effect the other way counts as inactive or inconclusive. Unless noted, % is set by controls: 0 for no effect and ±100 for the full control effect; potency is the fitted concentration of half-maximal effect.
SMILES,Pf growth 48h,AMA1 RON2 block,HCV inh,Pf growth 96h
CC(C)CCn1c(N)c(C(=O)NCc2cccs2)c2nc3ccccc3nc21,0.83µM*,14%,14µM*,u
COC(=O)C1=C(c2cccc(OCc3ccccc3)c2)C[C@@H]2CC[C@H]1N2C(=O)NCc1ccc([N+](=O)[O-])cc1,12µM*,-11%,u,u
O=C(Nc1ccc2c(c1)CCC2)C1CCCN(c2ncccn2)C1 (stereo unspecified),92%,5%,-19%,125%
CC(OC(=O)C1CCCCC1)C(=O)Nc1cccc([N+](=O)[O-])c1 (stereo unspecified),u,-6%,-9%,-11%
CC(c1cc2ccccc2s1)N(O)C(N)=O (stereo unspecified),7%,x,x,0.38µM*
O=C(CC1(O)C(=O)Nc2ccc(Br)cc21)c1ccccc1 (stereo unspecified),x,1%,x,x
COc1ccc(N2CCN(CC(=O)N3CCC(C)CC3)CC2)cc1,4%,6%,11%,-10%
C=C(C)COc1ccc(-c2nc(N)ncc2-c2ccc(Cl)cc2)c(O)c1,13µM*,-12%,u,u
COc1ccc(-c2sc3cc4c(cc3c2C#Cc2cncn2C)OCO4)cc1,x,5%,5µM*,x
CC(C)CCOP(=O)(c1ccc(N(C)C)cc1)C(O)c1ccccc1F (stereo unspecified),2.9µM*,-15%,1%,u
Cc1ccc(-n2nc3ccc(N)cc3n2)cc1C,0%,37%,-1%,185%
Cc1cc(C)nc(NCCO)n1,0%,-5%,-4%,16%
Cc1cn([C@H]2C[C@H](O)[C@@H](CNCc3ccc(-c4cc(Cl)ccc4C(F)(F)F)o3)O2)c(=O)[nH]c1=O,x,2%,x,x
CN(C(=O)COC(=O)c1ccccc1SCC(=O)N1CCCC1)C1CCS(=O)(=O)C1 (stereo unspecified),15%,5%,25%,20%
C#CCn1c(=NC(=O)c2cc(-c3cccs3)nc3ccccc23)sc2cc(S(N)(=O)=O)ccc21,-18%,-1%,3%,-2%
Clc1cccc(CN2CCN(c3ncccn3)CC2)c1Cl,19%,-22%,-13%,13µM*
Cc1ccc2c(c1)[C@@H]1CN(C)CC[C@@H]1N2C(=O)Nc1cccc(C(F)(F)F)c1,x,2%,10µM*,0.83µM*
Cc1cccc(-c2c3c(=O)n(C)c(=O)n(C)c3cn2-c2ccccc2O)c1,1.9µM*,-7%,u,8.3µM*
Cc1ccccc1-n1c(SCC(=O)Nc2ccc3c(c2)OCO3)nnc1-c1ccccn1,u,-4%,22µM*,29%
Cc1nnc(SCC(=O)Nc2ccc3c(c2)OCO3)o1,7%,6%,-1%,13µM*
Cn1c(=O)c2nncnc2n(C)c1=O,-9%,7%,-4%[0.335 µM],-4%
CC(C)CC(=O)Nc1ccc(Oc2ccc(NC(=O)CC(C)C)cc2)cc1,20%,15%,-4%,u
COC(=O)C1=C(c2ccc(F)cc2OCc2ccccc2)C[C@@H]2CC[C@H]1N2C(=O)NCCCc1ccccc1,12µM*,-9%,10µM*,5.2µM*
COc1cc(C(C[N+](=O)[O-])c2c(C)[nH]c3ccccc23)cc(OC)c1OC (stereo unspecified),13µM*,-9%,u,12%
OCC1O[C@H](OC2C(CO)O[C@@](O)(CO)C2O)C(O)C(O)C1O (stereo partly specified),1%,x,x,-5%
SMILES,Pf growth 48h,AMA1 RON2 block,HCV inh,Pf growth 96h
COc1ccc(S(=O)(=O)N2CCC[C@H]2C(=O)N2CCC[C@H]2C(=O)NCc2ccc(F)cc2F)cc1C,x,-3%,x,x
CCN(CC)C1=C(Cl)C(=O)C(Cl)C12OCCO2 (stereo unspecified),15µM*,-9%,1%,-6%
CC1C(=O)C(C)C(c2cc(Cl)ccc2O)NC1c1cc(Cl)ccc1O (stereo unspecified),x,78%,u,11%
Cc1ccc(CNC(=O)CC2(CC3=NS(=O)(=O)c4ccccc4N3)CCCC2)cc1,u,-4%,11µM*,12µM*
COc1cccc(/C=N/NC(=O)c2ccoc2C)c1O,u,107%,10µM*,u
CC(C)(C)[C@H]1CCC(=O)N([C@H](CSc2ccccc2)Cc2ccccc2)CC1,u,-4%,-29%,u
Clc1ccc(CN2C3=NCCN3c3ccccc32)cc1Cl,u,-15%,10µM*,-26%
CCc1c(C)nc2ncnn2c1N1CCCC(C(=O)NCCc2ccc(OC)cc2)C1 (stereo unspecified),u,-7%,u,0%
O=C(O)c1cc2c([nH]c1=O)CCCC2,15%,1%,-1%,35%
Cn1cccc/c1=N\c1cccc[n+]1C,u,6%,3.5µM*,u
Cc1cccc(-c2nc(S(=O)(=O)c3ccc(F)cc3)c(NCCCN3CCOCC3)o2)c1,u,-8%,-12%,13µM*
CN(CCCNC(=O)c1ccccc1F)CCCNC(=O)c1ccccc1F,u,0%,13%,9.3µM*
COc1ccc(/C=C/c2ccc3ccccc3[n+]2C)cc1OC,1.2µM*,-15%,1%,10%
OCCCc1nc2n(n1)C(c1ccccc1)C=C(c1ccccc1)N2 (stereo unspecified),x,17%,18%,u
COc1ccc(C(=O)NCC(=O)OCC(=O)Nc2cc([N+](=O)[O-])ccc2F)cc1,22%,15%,-18%,6%
COc1ccc(C)cc1NC(=O)C(c1ccccc1)N1CCN(CC(=O)N2CCCC2)CC1 (stereo unspecified),12µM*,-4%,u,12µM*
COc1ccc(NS(=O)(=O)c2cccc(C(=O)NCC(c3ccco3)N(C)C)c2)cc1 (stereo unspecified),u,49%,10%,u
CC(C)CN(C(=O)COC(=O)c1ccc2c(c1)OCO2)c1c(N)n(Cc2ccccc2)c(=O)[nH]c1=O,-4%,0%,6%,u
C=CCNC(=S)NNC(=O)COc1ccc(Br)cc1,2%,42%,-2%,5.9µM*
CC(NC(=O)CCC(=O)c1ccccc1)c1ccc(F)cc1 (stereo unspecified),u,10%,16%,u
CC1CCN(c2c(NCc3ccc(C(=O)NCc4ccco4)cc3)c(=O)c2=O)CC1,-21%,9%,-5%,u
CSCCC(NC(=O)c1ccccc1Br)C(=O)N1CCN(C(C)=O)CC1 (stereo unspecified),-25%,93%,-4%,4%
CCNC(=O)NC(=O)C(C)OC(=O)c1cccnc1SC (stereo unspecified),x,3%,-1%,x
Cc1ccc(C)c(N2CCN(C(=O)CCNS(=O)(=O)c3ccc4c(c3)oc(=O)n4C)CC2)c1,-30%,0%,u,1.7µM*
CC(=O)n1cc(N(C(=O)CCl)c2ccccc2)c2ccccc21,u,-3%,1µM*,u
CC(C)Nc1nc(NCCN2CCCC2)c2sc(-c3ccccc3)cc2n1,x,-22%,x,x
O=C(CCc1ccc(F)c(F)c1)NC1CCCN(Cc2ccc(Cl)cc2)C1 (stereo unspecified),-22%,-2%,4%,9.3µM*

# Bioassay records deposited in PubChem BioAssay by National Center for Advancing Translational Sciences (NCATS).
